In all, about 360,000 compounds went through this assay and about 7,300 (2%) were called active. Rule as the data show it: active = inhibition above about 50%; inactive = the rest. This excerpt belongs to a sample that is enriched for actives.

A short description of the assay: blockers of TWEAK-induced Fn14 reporter activity – luciferase reporter cells, uHTS, primary screen (AID 1159606). Particulars: TWEAK-stimulated Fn14 reporter cells, luciferase luminescence, 8 h; at 10 µM; stronger effect = higher value. For orientation: In a reporter assay the amount or activity of a reporter protein is the signal.
The term inhibition denotes the relative decrease from the control value, in per cent. For `C=CC1=C(C(=O)O)N2C(=O)[C@@H](NC(=O)/C(=N\OCC(=O)O)c3csc(N)n3)[C@H]2SC1`, the inhibition was 14.2% (inactive).
Take `Cc1n[nH]c(=O)c2c(NC(=O)COC(=O)c3ncc(Cl)c(Cl)c3Cl)oc(C)c12`: the inhibition is -5.62% (inactive).
Take `Cc1nnc(SC(C(=O)Nc2cc(Cl)cc(Cl)c2)c2ccccc2)[nH]c1=O` (stereo not given): the inhibition is -1.44% (inactive).
`Cc1ccc(NC(=O)CSCC(=O)N2CCOCC2)cc1`: the inhibition was -11.3% (inactive).
As for `O=C(O)CCn1cc(/C=C/C(=O)c2ccc(Cl)cc2)c(-c2cccc(Br)c2)n1`, the inhibition is 66% (active).
With `CC(=O)Nc1cccc(C(=O)OCC(=O)NCc2cc(C)c(O)c(C)c2)c1`, the inhibition was -19.2% (inactive).
Turning to `CCOC(=O)N1CCN(C(=O)C2CCCN(c3ncnc4c3sc3cccc(F)c34)C2)CC1` (stereo not given), the inhibition is 28.8% (inactive).
On to `Cc1nc(SCC(=O)c2ccccc2)c([N+](=O)[O-])[nH]1`, for which the inhibition was 9.51% (inactive).
The figure for `N/C(=N\OC(=O)Nc1ccccc1)c1ccno1` is -22.1% (inactive); for `COC(=O)c1cc(Oc2ccc(S(=O)(=O)N3CCOCC3)cc2[N+](=O)[O-])cc(C(=O)OC)c1` it is 3.34% (inactive); for `Cc1cccc(CS(=O)(=O)c2ncc(Cl)c(C(=O)Nc3ccc(F)cc3)n2)c1` it is 77% (active).
The figure for `CC1CCCCC1NC(=O)/C(C#N)=C/C=C/c1ccccc1[N+](=O)[O-]` (stereo not given) is 84.9% (active).
Consider `Cc1cc(Br)ccc1NC(=O)c1sc2ncn(CC(=O)N3CCN(c4ccccn4)CC3)c(=O)c2c1C`, for which the inhibition was 9.08% (inactive).
Take `COC(=O)CNC(=O)c1ccc2c(c1)S(=O)(=O)c1ccccc1C2=O`: the inhibition is 65.4% (active).
As for `CCCCNC(=O)OC1CC2CC1[C@H]1CCCCN1C2=O` (stereo not given in full), the inhibition is 7.93% (inactive).
Take `Cc1cc(C)c(S(=O)(=O)NN=C2c3ccccc3[C@H]3Cc4csc[n+]4[C@@H]23)c(C)c1`: the inhibition was 13.8% (inactive).
With `CCNc1nc(SCCOc2ccccc2)nc(N(C)C)n1` the figure was -28.5% (inactive); with `CC(=O)Nc1ccc(S(=O)(=O)N2CCCC2C(=O)O)cc1` (stereo not given), 0.16% (inactive); with `Cc1noc(C)c1-c1nc(CSc2ccc(Cl)cc2)no1`, -29% (inactive).
As to `O=S1(=O)CC(N2CCN(Cc3ccccc3F)CC2)CN1Cc1cn(Cc2ccccc2)nn1` (stereo not given), the inhibition was 5.09% (inactive).
As for `Nc1ccccc1/C=N\N=C/c1ccccc1N`, the inhibition is -29.4% (inactive).
For the molecule `CCCCNC(=O)OCCSCCS(=O)(=O)c1ccc(Cl)cc1`, the inhibition is -5.78% (inactive).
As for `CC(C)=C(NC(=O)c1ccco1)C(=O)NCCc1nc2ccccc2[nH]1`, the inhibition was 83.7% (active).
Turning to `CC(OC(=O)Cc1ccc(F)cc1)C(=O)N1CCc2ccccc21` (stereo not given), the inhibition is -3.73% (inactive).
In the case of `c1ccc(C(=NNc2nc3ccccc3s2)c2ccccn2)cc1`, the inhibition was 44.1% (inactive).
For the molecule `CCn1cc(CN2CCCC(CNS(=O)(=O)Cc3ccccc3)C2)cn1` (stereo not given), the inhibition was 1.85% (inactive).
In the case of `Cc1cccc(NC(=O)CCN2CC(C)CC(C)C2)c1` (stereo not given), the inhibition is -9.11% (inactive).
As to `CCOc1ccc(C(=O)NC(=S)Nc2ccc(NC(=O)C(C)C)cc2)cc1[N+](=O)[O-]`, the inhibition was 3.3% (inactive).
In the case of `O=C(Nc1ccccn1)C1CCN(S(=O)(=O)c2ccc3c(c2)OCCO3)CC1`, the inhibition is -16% (inactive).
Take `OCCC1CN(Cc2cccc(O)c2)CCN1CCc1ccccc1` (stereo not given): the inhibition was 15.9% (inactive).
With `Cc1cc(=O)oc2c3c(cc(OCC(=O)NCC(O)c4ccccc4)c12)OC(C)(C)CC3` (stereo not given) the figure was -0.31% (inactive); with `COc1ccc(CNC(=O)C[C@H]2C[C@H](C(=O)N3CCOCC3)[C@@]3(CCC4CCCC4)c4[nH]c5ccc(Cl)cc5c4CCN3C2=O)cc1OC`, 60.6% (active).
For `COc1ccc(C(C)NC(=S)NC2CCCCC2)cc1OC` (stereo not given), the inhibition was 10.8% (inactive).
As to `CCCCCc1c(Cc2ccccc2)ncn1CCc1ccccc1OC`, the inhibition is 24.1% (inactive).
The figure for `CC12CCC(=O)C=C1CCC1C2C(O)CC2(C)C1CCC2(O)C(O)CO` (stereo not given) is 8.15% (inactive).

The record behind these values is PubChem BioAssay AID1159606 (Sanford-Burnham Center for Chemical Genomics, 2016).
